# PubChem BioAssay (Tox21)
# Inconclusive results are not listed. Where a structure was tested more than once in an assay, its records may differ in their call. Active and inactive are the calls of the source. Calls come from the whole dose curve; as a rule, active = well fitted cell-killing curve with a large enough effect in the repeat runs; inconclusive = weak or mixed curves; inactive = flat fitted curve, though single readings scatter.
# Experiment: qHTS assay to identify small molecule antagonists of the estrogen related receptor (ERR) signaling pathway from Tox21 library - cell viability counter screen (AID 1224834); note: nearly all actives have a fitted effect of over 30% in size
# Details: ERR reporter cells viability, CellTiter-Fluor, 17.5 h; series mostly up to 92.4 µM; viability change, negative = cytotoxic: at the top concentration
# From the text: National Center for Advancing Translational Sciences [NCATS]
# NIH Chemical Genomics Center [NCGC]
# U.S. Environmental Protection Agency [EPA]
# National Institutes of Environmental Health Sciences [NIEHS]
# National Toxicology Program [NTP]
# U.S. Food and Drug Administration [FDA]
# Estrogen related receptors (ERRs), the first orphan nuclear receptors discovered, play an important role in the control of cellular energy metabolism. ERRs are required for high-energy production in response to the environmental challenges. ERR-alpha was also identified as an adverse marker for breast cancer progression; ERR-alpha-positive tumors have a poor prognosis. To screen and to identify environmental compounds that perturb the ERR signaling pathways could provide valuable information for potential therapeutic or preventive measures in the treatment of metabolic disease. To differentiate true ERR antagonists or agonist from cytotoxic substances, the assay is multiplexed with cell viability assay.
# Tox21 Assay Protocol Summary:
# The ERR cells were dispensed at 2,000 cells/5 ul/well in 1536-well white plates using a Multidrop dispenser. After the assay plates were incubated at a 37 C/5% CO2 incubator for 6 hours, 23 nL of compounds dissolved in DMSO, positive and negative controls or DMSO only was transferred to the assay plate by a pin tool. The plates were incubated at 37 C for 17.5 hours. 1 ul/well of CellTiter-Fluor reagent was added into the assay plates using a Flying Reagent Dispenser. After 30-minute incubation at 37 C/5% CO2, the fluorescence intensity in the plates was measured using a ViewLux plate reader.
# % is set by controls: 0 for no effect and ±100 for the full control effect; potency is the fitted concentration of half-maximal effect.
Structure (SMILES),"viability change, negative = cytotoxic",Potency
CC1(C)[C@H](C(=O)O)N2C(=O)C[C@H]2S1(=O)=O,0.243% [at 42.5 µM] (inactive),
CC(C)C=O,1.98% (inactive),
c1ccc2c(c1)CCc1ccccc1N2,,inactive
CO/N=C(/C(=O)N[C@@H]1C(=O)N2C(C(=O)O)=C(COC(N)=O)CS[C@H]12)c1ccco1,3.04% (inactive),
CCCC(=O)C(=O)O,-3.13% (inactive),
C=C(C)C(=O)OCCCCCCCCCCCCC,-0.336% (inactive),
CC(=O)c1ccc([N+](=O)[O-])cc1,0.525% (inactive),
O=C(Cn1ccnc1[N+](=O)[O-])NCCO,0.0848% [at 42.5 µM] (inactive),
C=C(C)[C@@H]1CCC2=CCC[C@@H](C)[C@]2(C)C1,0.35% (inactive),
OCCN1CCN(CCCN2c3ccccc3Sc3ccc(Cl)cc32)CC1,,26.6 µM (active)
CO[C@]1(NC(=O)CSC(F)F)C(=O)N2C(C(=O)O)=C(CSc3nnnn3CCO)CO[C@H]21,0.499% [at 42.5 µM] (inactive),
CN1CCCC(n2nc(Cc3ccc(Cl)cc3)c3ccccc3c2=O)CC1 (stereo not given),,29.8 µM (active)
O=c1cc(-c2ccccc2)oc2ccc3ccccc3c12,-11.3% (inactive),
C(=C\c1ccccc1)/c1ccccc1,0.758% (inactive),
Cc1ccc(CO)cc1,4.12% (inactive),
CCOC(=O)c1ccc(C#Cc2ccc3c(c2)C(C)(C)CCS3)nc1,-12% [at 42.5 µM] (inactive),
N#CCCN(CCO)CCO,14.7% (inactive),
Oc1cccc(Nc2ccccc2)c1,-8.94% (inactive),
CCN(CC)CCNC(=O)COc1ccc(OC)cc1,0.194% [at 42.5 µM] (inactive),
CCCCCCC(C)(C)C(=O)O,-2.3% (inactive),

Structure (SMILES),"viability change, negative = cytotoxic",Potency
C=COCC(C)C,2.84% (inactive),
Nc1cccc2c1CN(C1CCC(=O)NC1=O)C2=O (stereo not given),1.33% [at 42.5 µM] (inactive),
CNC(=O)c1cnn(-c2nc(N)c3ncn([C@@H]4O[C@H](CO)[C@@H](O)[C@H]4O)c3n2)c1,3.04% [at 42.5 µM] (inactive),
CC(=O)OCC[N+](C)(C)C,1.12% [at 42.5 µM] (inactive),
CCn1cc(C(=O)O)c(=O)c2cc(F)c(N3CCNCC3)cc21,-0.0574% [at 42.5 µM] (inactive),
CCC(=O)OC,4.36% (inactive),
C[C@@H](CN(C)C)CN1c2ccccc2Sc2ccccc21,,26.6 µM (active)
CN1C(C(=O)Nc2ccccn2)=C(O)c2sccc2S1(=O)=O,0.667% [at 42.5 µM] (inactive),
CC(=O)OCC(=O)NCCCOc1cccc(CN2CCCCC2)c1,9.19% [at 42.5 µM] (inactive),
CCOC(=O)OC(C)OC(=O)[C@@H]1N2C(=O)[C@@H](NC(=O)[C@H](N)c3ccccc3)[C@H]2SC1(C)C (stereo not given in full),-3.44% [at 42.5 µM] (inactive),
CCC(C)COC(=O)CC(C)C (stereo not given),-4.9% (inactive),
CCC(=O)C1CC(C(C)C)CC=C1C (stereo not given),11.8% (inactive),
O=[N+]([O-])c1cc(C2CCCCC2)c(O)c([N+](=O)[O-])c1,,12.2 µM (active)
COc1cc(Nc2c(C#N)cnc3cc(OCCCN4CCN(C)CC4)c(OC)cc23)c(Cl)cc1Cl,,9.44 µM (active)
CCOC(=O)/C=C/C(=O)OCC,0.729% (inactive),
N#CCc1ccc(Cl)cc1Cl,2.4% (inactive),
CCCCCCCCCCCCCCN(CCO)CCO,,61.1 µM (active)
CC(C)=CCC1C(=O)N(c2ccccc2)N(c2ccccc2)C1=O,-3.48% [at 42.5 µM] (inactive),
C[C@]12CC[C@@H]3c4ccc(O)cc4CC[C@H]3[C@@H]1CC[C@@H]2OC(=O)CCC1CCCC1,,61.1 µM (active) and inactive
Cc1ccco1,-0.713% (inactive),
